The whole screen tested about 1,500 compounds, of which about 430 (29%) were called active. The list is a sample of the results. Potency and affinity values are given separately. Unmarked numbers belong to inactive results. The rule behind the calls is not given here.

The nature of this assay: insulin secretion activators without glucose, dose response, counter-screen for glucose-dependent insulin secretion activators, cell-based, INS-1E, Gaussia luciferase, luminescence, cherry-pick (AID 977606).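 Note: 0% = median of neutral control wells.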 To be noted: INS-1E Gaussia luciferase insulin secretion, no glucose, 100% = twice neutral-control luminescence; series mostly up to 35 µM; activation: at the top concentration. On the technique in general: A counterscreen serves to expose hits that act by an unwanted route or on another target.
In the case of `COc1ccc(S(=O)(=O)N2CCCCC2)cc1NC(=O)C1CC1C` (stereo not given), the “activation” value was 26.7%.
Turning to `CC(Oc1ccc2c3c(c(=O)oc2c1)CCCC3)C(=O)NCc1cccnc1` (stereo not given), the “activation” value is -13%.
As for `Cc1ccc(Nc2ncnc3sccc23)c(C)c1`, the “activation” value was -5.06%.
For `O=C(CN1C(=O)NC(Cc2c[nH]c3ccccc23)C1=O)NCCc1ccccc1` (stereo not given), the “activation” value is 0.275%.
With `O=C(Nc1ccc(NC(=O)c2cccs2)cc1)c1ccc(Br)o1` the figure was -6.3%; with `O=C(Nc1nnc(CCS(=O)(=O)c2ccc3ccccc3c2)s1)c1cccs1`, 1.61%.
For `CS(=O)(=O)N1CCCCC1c1cc(C(=O)Nc2cccc(C#N)c2)no1` (stereo not given), the “activation” value was 3.77%.
As for `CN(c1ccc(F)cc1)S(=O)(=O)c1ccc(Cl)c(C(=O)NCC2CCCO2)c1` (stereo not given), the “activation” value is -1.9%.
For the compound `COc1cc(Cl)c(C)cc1NC(=O)c1ccccc1NC(=O)CN1CCN(C(C)=O)CC1`, the “activation” value was -5.13%.
For `Cc1cc(C)nc(NC(=O)c2ccc(Cl)cc2Cl)n1` the value was -13.6%.
`O=C(CNC(=O)c1ccco1)N/N=C/c1ccc(C(=O)O)cc1`: the “activation” value is 13.5%.
Regarding `COc1cccc2cc(-c3cc(=O)oc4cc(C)c(O)cc34)oc12`, the “activation” value was -14.2%.
Turning to `COCCN(CCOC)Cc1cc(=O)oc2cc(C)c(C)cc12`, the “activation” value is 19.4%.
In the case of `Cc1c(OCC(=O)NCc2ccccn2)ccc2c3c(c(=O)oc12)CCCC3`, the “activation” value was -14.3% [at 11 µM].
Take `Cc1sc2ncn(CC(=O)NCc3ccccc3)c(=O)c2c1C`: the “activation” value was 3.79%.
Regarding `O=C1NC(=O)C2(CCCCC2C2CCCCC2)N1` (stereo not given), the “activation” value was -0.57%.
With `COc1ccccc1CNC(=O)CCS(=O)(=O)Cc1ccc(C)cc1` the figure was 7.48%.
For `Cc1cc(C)c(CSc2nnnn2-c2ccc(C(=O)O)cc2)c(C)c1`, the “activation” value is -5.78%.
Consider `CC(C)c1cc(C(C)C)n2nc(N)nc2n1`, for which the “activation” value is -3.96%.
As to `CN1CCSc2ccc(C(=O)Nc3cccc(F)c3)cc21`, the “activation” value was -8.84%.
For `CC(=O)c1ccc(OCC(=O)N(C2CCCCC2)C2CCS(=O)(=O)C2)cc1` (stereo not given) the value was 4.75%.
Turning to `Cc1ccc(C(=O)N2CCN3C(=O)c4ccccc4C23c2ccccc2)cc1` (stereo not given), the “activation” value was 1.92%.
Take `COc1cc2cnc(-c3cccnc3)cc2cc1OC`: the “activation” value was -6.43%.
For `Cc1ccc(S(=O)(=O)NCc2csc(-c3cccs3)n2)cc1`, the “activation” value is 13.5%.
As for `COc1cc2[nH]c(-c3ccc(C)cc3)cc(=O)c2cc1OC`, the “activation” value was -15.4%.
For the compound `O=C(Cn1[nH]c(=O)c2ccccc2c1=O)OCC(=O)c1ccc(F)cc1`, the “activation” value was -5.33%.
In the case of `C=CCN(CC=C)S(=O)(=O)c1ccc(C(=O)Nc2sc3c(c2C(N)=O)CCCCC3)cc1`, the “activation” value was 23.2%.
For `CCN(Cc1ccccc1)S(=O)(=O)c1ccccc1Br` the value was -6.72%.
With `CCOCCCNC(=O)c1oc2ccc3c(c2c1C)C(O)CC(C)(C)O3` (stereo not given) the figure was 0.062%; with `NC(=O)c1ncn([C@@H]2O[C@H](C(=O)N[C@H](Cc3ccccc3)C(=O)O)[C@@H](O)[C@H]2O)n1`, -1.16%.
With `CCc1nc2c(OCc3ccccc3C(=O)OC)cccn2c1N(C)C(=O)c1ccncc1` the figure was -2.47%; with `Cc1cccc(C)c1NC(=O)C1c2ccccc2Oc2ccccc21`, 26.8%.
Consider `O=c1[nH]c2cc(Cl)ccc2n(CCNc2ncc(C(F)(F)F)cc2Cl)c1=O`, for which the “activation” value is 7.49%.
Turning to `O=C(c1cc(-c2ccccc2)nc2ccccc12)N1CCCC1`, the “activation” value is -4.1%.
With `Nn1c(C2CCCCC2)nc2ccccc2c1=O` the figure was -1.68%; with `CNC(=O)c1cc(C(=O)c2ccccc2Br)c[nH]1`, -15.6%; with `CSc1ccc(C(=O)C2CCCN(C(=O)c3ccc4c(c3)no[n+]4[O-])C2)cc1` (stereo not given), -3.61%.
Consider `CN(C(=O)[C@H]1O[C@@H](n2cnc(C(N)=O)n2)[C@H](O)[C@@H]1O)c1ccccc1`, for which the “activation” value was 6.71%.
For `CC(=O)Nc1c(C(=O)C2CC2)oc2ccccc12`, the “activation” value was -4.6%.
For `Cc1ccc(-c2cnc3cccnn23)cc1F` the value was 20%; for `CCN(c1ccccc1)S(=O)(=O)c1ccc(OC)c(OC)c1`, -4.43%; for `O=S(=O)(c1ccc(=S)[nH]c1)N1CCCCCC1`, -9.77%.
As for `CCC(=O)Nc1cc(C(C)(C)C)ccc1C(C)=O`, the “activation” value was 2.29%.
Consider `Cc1ccccc1C(=O)NC1CCSC1=O` (stereo not given), for which the “activation” value is 17.9%.
Consider `COc1ccc(C(=O)Nc2nnc(-c3cccs3)s2)cc1`, for which the “activation” value was -8.39%.
For the compound `Cc1cc2nc(-c3ccccc3O)[nH]c2cc1C`, the “activation” value is 3.89%.
In the case of `c1csc(CNc2nc(Oc3ccncc3)c3sccc3n2)c1`, the “activation” value was -11%.
With `O=C(Cn1cc(C(F)(F)F)ccc1=O)NCC1CCCO1` (stereo not given), the “activation” value was 14.9%.
With `Cc1ccccc1Nc1c(-c2ccncc2)nc2ccc(Cl)cn12` the figure was -2.55%; with `O=C(O)c1c(NC(=O)N2CCOCC2)sc2c1CCCC2`, -6.11%.
For `O=c1c(C(c2ccccc2)c2c(O)sc3ccccc3c2=O)c(O)sc2ccccc12`, the “activation” value was -2.79%.
Consider `Cn1c(=O)c2c(nc3n2CCCN3CCc2ccccc2)n(C)c1=O`, for which the “activation” value is 18.9%.
With `COc1ccc(N2CC(C(=O)N3CCc4ccccc43)CC2=O)cc1` (stereo not given), the “activation” value was -13.9%.
Consider `COc1ccc(-c2[nH]c3ccccc3c2SCCN)cc1`, for which the “activation” value is 1.51%.
With `O=C1CSC(c2ccccc2)N1c1ccc(F)cc1F` (stereo not given) the figure was -1.91%.
For `CCc1nc2c(OCCC3CCCCC3)cccn2c1N(C)C(=O)c1ccco1`, the “activation” value is 0.816%.
For `O=C(O)CC(CC(=O)Nc1ccc(C(=O)O)cc1)c1ccccc1` (stereo not given) the value was -19.9%; for `CC1CCN(C(=O)c2cccc(S(=O)(=O)N3CCN(c4ccccc4)CC3)c2)CC1`, 5.82%.
In the case of `O=C(COC(=O)c1cccnc1Cl)Nc1cc(S(=O)(=O)N2CCCCCC2)ccc1Cl`, the “activation” value is -11.2%.
With `CC(=O)NN1C(=O)c2ccccc2NC1c1ccccc1O` (stereo not given), the “activation” value is 0.677%.
Consider `CN1CCN(c2ccc(CNC(=O)C3(C)Cc4c(-c5ccccc5)ccnc4O3)cc2)CC1` (stereo not given), for which the “activation” value was -11.3%.
With `O=C(NC1CCCCC1)c1cccnc1Sc1ccccc1`, the “activation” value is -16%.
With `COc1ccc(-c2nc(-c3cccnc3)no2)cc1OC`, the “activation” value is 4.11%.
Turning to `COc1ccc(C(=O)Nc2nnc(-c3ccco3)s2)cc1`, the “activation” value was -4.87%.
Turning to `CCn1nc(C)c(NC(=O)c2cnn3c(C(F)F)cc(-c4ccccc4)nc23)c1C`, the “activation” value is -12.6%.
Take `CCCc1cc(NCC2CCCO2)n2c(nc3ccccc32)c1C#N` (stereo not given): the “activation” value was 15.6%.
`COc1ccc(CCN(C)C(=O)Cn2c(=O)oc3ccccc32)cc1OC`: the “activation” value was -4.62%.
Regarding `CCc1nnc(NC(=O)C(c2ccccc2)c2ccccc2)s1`, the “activation” value was -6.83%.
`CCc1nc2c(OCc3ccccc3C)cccn2c1N(C)C(=O)c1ccco1`: the “activation” value is 0.871%.
Turning to `O=S(=O)(Nc1ncnc2sc3c(c12)CCC3)c1cc(F)ccc1F`, the “activation” value is 7.27%.
With `CCN(CC)C(=O)n1c(Cc2ccccc2)nc2ccccc21` the figure was 12.5%; with `Cc1ccc(S(=O)(=O)/N=C(/Nc2cccc(O)c2)c2ccccc2)cc1`, 1.93%.
With `CCOc1ncccc1C(=O)NCc1cccc(OC)c1`, the “activation” value was -7.01%.
As to `COc1cccc(CNC(=O)c2cccnc2Sc2ccccc2)c1`, the “activation” value was -13.5%.
Take `Cc1c(-c2cccc(Cl)c2)nc2ccccc2c1C(=O)NC1CC1`: the “activation” value was -6.74%.
Regarding `COc1ccc(CN(C)C(=O)Cn2cc(C)c(=O)[nH]c2=O)cc1OC`, the “activation” value was 15%.
As to `COc1ccc(-c2cc(NC=O)c3ncc(-c4ccc(OC)c(OC)c4)n3c2)cc1`, the “activation” value is -18.9%.
As for `CC(=O)Nc1cc(-c2ccc(N3CCN(C)CC3)cc2)cn2c(-c3cccc(C(=O)N(C)C)c3)cnc12`, the “activation” value is 22.4%.
Consider `O=C(NCc1ccc(Cl)cc1)c1cc(=O)[nH]c2ccc(S(=O)(=O)N3CCOCC3)cc12`, for which the “activation” value is 14.3%.
On to `O=C(Nc1ccc(S(=O)(=O)N2CCOCC2)cc1)c1ccc(=O)[nH]c1`, for which the “activation” value is -8.01%.
With `COc1ccc2[nH]c3c(NCCCN4CCCC4=O)ncnc3c2c1` the figure was 5.89%.
For the compound `O=c1c(Cc2ccc(Cl)cc2Cl)c(O)ccn1CC(F)(F)F`, the “activation” value was -4.12%.
For the compound `CCNc1nc(NCC)nc(Nn2cnnc2)n1`, the “activation” value was -7.21%.
As to `CS(=O)(=O)N1CCCCC1c1cc(C(=O)Nc2cccc3c2CCCC3)no1` (stereo not given), the “activation” value was 0.303%.
For `CCOC(=O)c1nc(SC)n(C)c1C(=O)OCC` the value was -13.2%; for `COc1ccc2c(c1)C(C)(Cc1ccc(C(=O)c3ccccc3)cc1)C(=O)N2` (stereo not given), -0.179%.
For the compound `Cc1ccc(/C=N/n2c(-c3cccnc3)n[nH]c2=S)s1`, the “activation” value is -14.7%.
As for `O=C(O)c1ccc(/C=N/n2c(C3CCCCC3)n[nH]c2=S)cc1`, the “activation” value was 5.52%.
Take `C[C@H]1[C@@H](c2ccccc2)Oc2c(Cl)cccc2S(=O)(=O)N1C`: the “activation” value was 7.53%.
As for `O=C(COc1ccccc1)N(Cc1cccc(F)c1)C1CCS(=O)(=O)C1` (stereo not given), the “activation” value was 4.65%.
Consider `Cc1ccc(NCc2cccc(B(O)O)c2)cc1`, for which the “activation” value is -15.8%.
Turning to `Cc1cccc(NCc2ccccc2)c1`, the “activation” value was -3.91%.
Consider `Cc1cc(C)cc(Cn2c3ccc(NC(=S)NCc4ccccc4F)cc3c(=O)n2C)c1`, for which the “activation” value is -29.4%.
In the case of `CC(C)Oc1ccc(C(=O)CCN2CCOCC2)cc1`, the “activation” value was 2.3%.
For `O=C(c1ccc2c(c1)OCO2)N1CCc2ccccc2C1` the value was -4.16%; for `O=C(CCN1CCOCC1)c1ccc(N2CCCCC2)cc1`, -5.22%.
On to `CC(=O)NC1C(=O)N(CCN2CCOCC2)c2ccc(Br)cc21` (stereo not given), for which the “activation” value is -9.58%.
On to `CCCn1c2ccccc2c2cn[nH]c(=O)c21`, for which the “activation” value is -1.74%.
Regarding `CC1CCC(NCCNC(=O)c2ccco2)CC1` (stereo not given), the “activation” value was -8.27%.
On to `Cc1ccc(S(=O)(=O)Nc2nc(C)cc(NN)n2)cc1`, for which the “activation” value was 7.55%.
With `FC(F)(F)c1cc(-c2ccccc2)nc(-n2cc(Cl)cn2)n1` the figure was 5.23%; with `Cn1c(=O)c2[nH]c(SCc3ccccn3)nc2n(C)c1=S`, -18.9%.
For `O=C(NCCN1CCN(C(=O)c2ccccc2Cl)CC1)C(=O)NCc1ccccc1` the value was 6.21%.
For `CC(=O)Nc1nc(NCc2ccccc2Cl)n(-c2ccccc2)n1` the value was 6.24%; for `CC(C)Nc1nc(Nc2ccc(C(N)=O)cc2)c2sccc2n1`, 39.4%.
Take `CCSc1nnc2ccc(-c3cccs3)nn12`: the “activation” value was 2.37%.
With `O=C(CCS(=O)(=O)c1ccc(Cl)cc1)Nc1ccc(N2CCOCC2)cc1`, the “activation” value is 1.26%.
In the case of `COc1ccc(/C=C/c2nc(C#N)c(NCCN(C)C)o2)cc1OC`, the “activation” value is -17.3%.
With `CCCCNC(=O)C1(C)CCN1C(=O)c1cc2ccccc2s1` (stereo not given) the figure was 9.86%; with `CCOC(=O)C1(C)CCCCN1C(=O)c1cccc(Cl)c1` (stereo not given), 5.65%; with `CCc1nc(N)nc2c1C(=O)CC(C)(C)C2`, 7.91%.
Take `CNc1ccc(-c2ccccc2OC)cn1`: the “activation” value is -3.6%.
On to `COc1ccc(CCN2C(=O)CC(Cc3ccccc3)C2=O)cc1OC` (stereo not given), for which the “activation” value is -4.36%.
Consider `CCOC(=O)c1c(S(=O)(=O)NCCc2ccc(OC)c(OC)c2)c(C)n(C)c1C`, for which the “activation” value is 3.38%.
With `COc1ccc(-c2nc3cccc(C)n3c2NCc2ccco2)cc1OC` the figure was 12.7%.

(Values after PubChem BioAssay AID977606 (Broad Institute, 2014).)
